High-throughput results: PubChem, several laboratories
DAX1 StAR inh: blocks DAX1 repression of SF-1 activated StAR promoter; inhibition, % at 6.8 µM; actives 1.1% (n = 370,000); AID 652010; HEK293T StAR-luciferase reporter, SF-1/DAX-1 repression relief;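 active means inhibition above the mean over all tested compounds plus 3 SD, cut at about 3.6% in these data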;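 further: 0% = DAX-1 cells with DMSO and 100% = cells lacking DAX-1 with DMSO; higher inhibition means more luminescence from relief of DAX-1 repression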
Wnt bcat act: activates Wnt/beta-catenin signaling in a reporter cell assay; activator, plate reader; activation, % at 9.35 µM; actives 1.2% (n = 300,000); AID 743398; in the data active means activation above about 30%, passing the limit was not always enough; inconclusive means no clear call, values can overlap the other calls;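 further: 0% = neutral control wells and 100% = positive control wells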
ssDAF12 agonist: S. stercoralis DAF-12 activation, primary screen; HEK293 ssDAF-12/GRIP1 lit1-tk-luc reporter, luminescence; % of 3 µM dafachronic acid response; activation, % at 6.8 µM; actives 1% (n = 370,000);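 active means activation above the mean over all tested compounds plus 3 SD, cut at about 0.9% in these data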;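 further: 0% = DMSO-only wells and 100% = 3 µM delta7-dafachronic acid wells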
hcDAF-12 act: activators of H. contortus DAF-12 nuclear receptor; HEK293 hcDAF-12 lit1-tk-luc reporter, luminescence; 0% DMSO, 100% Δ7-dafachronic acid; activation, % at 6.8 µM; actives 1.4% (n = 370,000); AID 652067;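 active means activation above the mean of all tested compounds plus 3 SD, cut at about 5.5% in these data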;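 further: 100% = response to 3 µM Δ7-dafachronic acid high control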
esBAF inh: SWI/SNF esBAF complex inhibition; mouse ES cells, Bmi1-luciferase knock-in reporter, 24 h; 100% = twice the neutral-well signal; reporter increase, % at 12.5 µM; actives 2% (n = 350,000); in the data active means activation above about 40%; inconclusive means no clear call, values can overlap the other calls;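 further: 0% = median of the plate's neutral control wells and 100% = double that signal; a rise in the Bmi1 reporter signal indicates esBAF inhibition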
hgDAF-12 ag: hgDAF-12 agonism, primary luciferase screen | HEK293 GAL4-hgDAF12 UAS-luciferase reporter, agonist luminescence; normalized to butyrate control | activation, % at 6.8 µM | actives 1.8% (n = 370,000);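 active means activation above a cutoff set at the mean of all screened compounds plus 3 SD, cut at about 10% in these data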;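 further: 0% = DMSO wells and 100% = sodium butyrate wells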
LXR ag: activates human LXR-beta, counter-screen for hcDAF-12 agonists | HEK293 Gal4-LXR tk-luc reporter, luminescence, 24 h; normalized: DMSO 0%, positive control 100% | shares compounds with hcDAF-12 act | activation, % at 6.8 µM | 3,400 tested, under 10 active;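 active means mean percent activation of the reporter above a cutoff set as the average over tested compounds plus their standard deviation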
Target sequence (P55055 whole entry, looked up, the tested form may be a part): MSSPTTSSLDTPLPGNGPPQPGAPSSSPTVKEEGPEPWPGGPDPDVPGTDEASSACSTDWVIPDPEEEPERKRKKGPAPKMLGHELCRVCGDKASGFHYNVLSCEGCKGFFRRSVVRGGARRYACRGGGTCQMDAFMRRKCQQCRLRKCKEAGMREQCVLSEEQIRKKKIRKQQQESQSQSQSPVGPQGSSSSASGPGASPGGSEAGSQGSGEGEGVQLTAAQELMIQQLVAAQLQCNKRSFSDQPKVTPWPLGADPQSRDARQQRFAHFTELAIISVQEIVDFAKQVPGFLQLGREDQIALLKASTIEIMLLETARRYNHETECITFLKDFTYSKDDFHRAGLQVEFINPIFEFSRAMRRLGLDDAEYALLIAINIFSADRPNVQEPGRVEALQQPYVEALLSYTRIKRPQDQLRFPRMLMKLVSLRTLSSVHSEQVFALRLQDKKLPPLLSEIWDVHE
hcDAF12 ag: hcDAF-12 agonism, confirmation assay. activation, % at 6.8 µM. HEK293 hcDAF-12 lit1-tk-luc reporter, luminescence; % of Δ7-dafachronic acid response. AID 743032. actives 61% (n = 3,400). shares compounds with hcDAF-12 act;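 active means mean activation across triplicate tests above the threshold derived from the earlier primary screen, cut at about 5.5% in these data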;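 further: 0% = DMSO only wells and 100% = 3 µM Δ7-dafachronic acid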
hgDAF12 conf: confirmation of H. glycines DAF-12 agonists; shares compounds with hgDAF-12 ag; HEK293 GAL4-hgDAF12 luciferase reporter, agonist mode; percent of butyrate response; activation, % at 6.8 µM; actives 80% (n = 3,300);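 active means mean activation over triplicate wells above the hit cutoff derived from the earlier primary screen, cut at about 11% in these data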;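 further: 0% = DMSO low control and 100% = 2 mM sodium butyrate high control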
LXR ag 2: counter-screen for DAF-12 agonists: agonists of human LXR-beta; 3,300 tested, under 10 active; shares compounds with hgDAF-12 ag; HEK293 Gal4-LXR luciferase reporter, 24 h; activation, % at 6.8 µM;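 active means mean activation of the triplicate above a set limit carried over from the primary screen, none filed active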
* marks the source's active call; other numbers are inactive results; ? = inconclusive; / = no result shown. An excerpt weighted towards active compounds, which were near 4.2% of everything screened.

SMILES	DAX1 StAR inh	Wnt bcat act	ssDAF12 agonist	hcDAF-12 act	esBAF inh	hgDAF-12 ag	LXR ag	hcDAF12 ag	hgDAF12 conf	LXR ag 2
CCC(=O)N1[C@H](C(=O)NC2CCC2)[C@@H](CO)[C@@H]2Cn3c(ccc(-c4ccc(F)cc4)c3=O)[C@@H]21	/	/	/	/	-4	/	/	/	/	/
c1ccc(Nc2nc(-c3ccccc3)ns2)cc1	2	-2	2.0*	16*	21	22*	2	9.5*	29*	1
C/C(=N\NC(=O)c1cccs1)c1ccncc1	1	2	1	3	10	15*	/	/	1	0
CO[C@H]1CN(C)C(=O)c2ccc(NC(=O)C3CC3)cc2OC[C@H](C)N(C(=O)c2ccccc2)C[C@H]1C	/	/	/	/	0	/	/	/	/	/
O=C(N/N=C/c1cccc([N+](=O)[O-])c1)c1ccc2c(c1)OCCO2	2	40*	0	3	44*	16*	/	/	12*	1
C/C(=N\Nc1nncc2ccccc12)c1ccc(O)cc1	2	29	1	7.0*	2	16*	1	4	9	1
O=C(CNC(=O)c1cccs1)c1ccc(Cl)cc1	2	5	1	5	39	15*	/	/	17*	1
CNC(=O)C[C@@H]1CC[C@@H]2[C@H](COC[C@@H](O)CN2C(=O)Nc2cccc(OC)c2)O1	/	/	/	/	-3	/	/	/	/	/
Cn1/c(=N/N=C/c2ccccn2)sc2ccccc21	3	22	1	8.2*	/	23*	1	7.1*	18*	1
Cc1ccc(-c2csc(NC(=S)NC(=O)c3cccs3)n2)cc1	0	/	-1	2	/	2	/	/	/	/
Cc1noc(C)c1NC(=O)N(C)C[C@@H]1Oc2ccc(NS(=O)(=O)c3cn(C)cn3)cc2CC(=O)N([C@H](C)CO)C[C@@H]1C	/	/	/	/	1	/	/	/	/	/
Cc1cc(-c2ccc(N3CCOCC3)cc2)nc2ccccc12	3	/	0.9*	15*	/	20*	1	7.9*	14*	1
O=C(Nc1ccc2c(c1)[C@@H]1C[C@H](CC(=O)N3CCOCC3)O[C@H](CO)[C@@H]1O2)c1ccc2c(c1)OCO2	/	/	/	/	8	/	/	/	/	/
COc1ccc(C23CC4CC(CC(C4)C2)C3)cc1C(=O)NCCN(C)C	0	-4	-1	-2	3	2	/	/	/	/
O=C(NC1CCCCCC1)c1cccc(N2CCCC2=O)c1	2	27	0	7.8*	/	13*	1	10*	13*	1
CC(=O)c1ccc(NCC2COc3ccccc3O2)c([N+](=O)[O-])c1 (stereo unspecified)	3	76*	1.4*	11*	72*	23*	1	9.0*	15*	1
Nc1ccccc1C(=O)NN=Cc1cccc([N+](=O)[O-])c1	4.3*	39*	0	3	?	25*	/	/	15*	1
CC12CCC(C(=O)Nc3nc4ccccc4s3)(OC1=O)C2(C)C (stereo unspecified)	1	16	0	3	/	13*	/	/	5	0
COc1ccc(CN(C)C[C@@H]2OCCCC[C@H](C)Oc3ccc(NS(=O)(=O)c4ccc(F)cc4)cc3C(=O)N([C@H](C)CO)C[C@@H]2C)cc1	/	/	/	/	1	/	/	/	/	/
Cc1nc(-c2coc3cc(O)c(C)cc3c2=O)cs1	2	/	1	10*	/	13*	2	10.0*	15*	1
C/C(=N\NC(=O)c1ccc(Cl)cc1)c1cccs1	4.4*	26	1.8*	4	-9	15*	/	/	18*	1
O=C(NCC1COc2ccccc2O1)c1ccc(-n2cncn2)c([N+](=O)[O-])c1 (stereo unspecified)	0	-4	0	-2	/	0	/	/	/	/
CCCn1ncc2c(Nc3ccc(C)c(C)c3)ncnc21	1	20	0	6.5*	67*	13*	/	/	7	1
COc1cccc(-c2cnc3c(c2)C(=O)N([C@H](C)CO)C[C@H](C)[C@H](CN(C)C(=O)CN(C)C)O3)c1	/	/	/	/	-4	/	/	/	/	/
Cc1ccc(S(=O)(=O)Nc2ccc3c(c2)C(=O)N([C@H](C)CO)C[C@@H](C)[C@H](CN(C)C(=O)Nc2c(C)noc2C)OCCCC[C@@H](C)O3)cc1	/	/	/	/	2	/	/	/	/	/
SMILES	DAX1 StAR inh	Wnt bcat act	ssDAF12 agonist	hcDAF-12 act	esBAF inh	hgDAF-12 ag	LXR ag	hcDAF12 ag	hgDAF12 conf	LXR ag 2
Cc1nc2ccc(NC(=O)CSc3ccccc3)cc2s1	3	50*	0	3	54*	13*	/	/	17*	1
CC(C)CC#Cc1cnc2c(c1)C(=O)N([C@@H](C)CO)C[C@@H](C)[C@H](CN(C)C(=O)c1ccc(F)cc1)O2	/	/	/	/	-1	/	/	/	/	/
Cc1noc(C)c1NC(=O)Nc1ccc2c(c1)CC(=O)N([C@@H](C)CO)C[C@@H](C)[C@H](CN(C)S(=O)(=O)c1ccc(Cl)cc1)O2	/	/	/	/	-3	/	/	/	/	/
C[C@@H]1CN([C@H](C)CO)C(=O)c2cc(C#CC3CC3)cnc2O[C@@H]1CN(C)C(=O)c1ccccc1	/	/	/	/	4	/	/	/	/	/
CCOc1ccc2[nH]c3c(NCCN(CC)CC)ncnc3c2c1	0	3	-1	0	0	1	/	/	/	/
Cc1ccc(Nc2ncccc2C(N)=O)cc1	3	?	0	4	/	14*	/	/	13*	1
COc1ccc(NC(=O)N(C)C[C@H]2Oc3ccc(NC(=O)Cn4cnnn4)cc3CC(=O)N([C@H](C)CO)C[C@@H]2C)cc1	/	/	/	/	3	/	/	/	/	/
CO[C@H]1CN(C)C(=O)c2cc(NC(C)=O)ccc2OC[C@@H](C)N(Cc2ccccc2C(=O)O)C[C@H]1C	/	/	/	/	-5	/	/	/	/	/
CC(=O)Oc1ccc(C(=O)[C@H]2[C@H]3C(=O)N(c4ccc5ccccc5c4)C(=O)[C@H]3[C@@H]3C=CC=NN32)cc1	2	10	1	4	/	14*	/	/	6	0
C/C(=C\C(=O)c1sccc1Cl)N(C)C	3	3	0	3	/	15*	/	/	3	0
O=C(NC(=S)Nc1cnc2ccccc2c1)c1ccccc1	4.2*	53*	1.9*	7.4*	/	21*	1	6.6*	13*	1
Cc1nc2nc(-c3cccs3)[nH]c2cc1Br	1	66*	1.0*	8.9*	27	23*	1	8.3*	22*	1
Cc1cc(C(=O)COC(=O)c2ccc(O)cc2)c(C)n1CC(F)(F)F	4.2*	51*	1	8.9*	95*	15*	1	7.3*	18*	1
